Measured values from PubChem BioAssay (NCATS).
Values joined by “and” are separate entries in the source; they are usually repeats but may differ in a detail not shown here. Equal entries are not always repeated. Records with an inconclusive call do not appear. Active and inactive are the calls of the source. Unless noted, calls follow the shape of the full dose curve.

How the values were obtained:
[1] = qHTS assay for small molecule agonists of retinoid X receptor alpha signaling (AID 588544); conditions: HEK293T RXRa-UAS-bla, beta-lactamase reporter, 18 h; 530 nm emission;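 as to activation: 0% = DMSO basal wells and 100% = reference agonist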
[2] = molecular target: Retinoic acid receptor RXR-alpha (Homo sapiens) (UniProt P19793); assay: as above; conditions: HEK293T RXRa-UAS-bla, beta-lactamase reporter, 18 h; series mostly up to 76.7 µM
[3] = molecular target: Thyroid hormone receptor beta (Homo sapiens) (UniProt P10828); assay: qHTS assay for small molecule agonists of thyroid hormone receptor beta signaling (AID 588545); conditions: TR-UAS-bla GripTite HEK 293, beta-lactamase ratio, agonist mode, 18 h, percent of T3 response, DMSO as zero; series mostly up to 76.7 µM;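 also: 0% = DMSO only and 100% = 10 nM T3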
Summary of the method: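 TR-UAS-bla GripTite HEK 293 cells (2500/well, medium with 2% charcoal/dextran FBS) were treated in agonist mode for 18 h at 37 C, titrated. Beta-lactamase was read by CCF4 ratio after 2 h; normalized to 10 nM T3 (100%) and DMSO, Hill-fitted for EC50 and efficacy.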

[4] = qHTS assay for small molecule antagonists of retinoid X receptor alpha signaling (AID 588546; active = well fitted inhibition curve with a large enough effect in the signal ratio, with a control signal flat, not every such curve was filed as active; the % refers to the signal ratio;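 also: cells stimulated with 9-cis-retinoic acid as agonist; % is scaled to controls: 0 for no effect and ±100 for the full control effect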); conditions: HEK293T RXRa-UAS-bla, beta-lactamase ratio, antagonist mode; measured here: W530 green channel, cytotoxicity proxy
Summary of the method: (§1)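 Beta-lactamase reporter inhibition, read as CCF4 fluorescence ratio (ex 405, em 460/530 nm) after 2 h at RT. HEK293T UAS-bla cells, 2500/well, were stimulated with 9-cis-RA at 500 or 100 nM final alongside test compound for 18 h at 37 C.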

[5] = molecular target: Retinoic acid receptor RXR-alpha (Homo sapiens) (UniProt P19793); assay: as above; conditions: HEK293T RXRa-UAS-bla, beta-lactamase ratio, antagonist mode
Summary of the method: as §1

[6] = molecular target: Thyroid hormone receptor beta (Homo sapiens) (UniProt P10828); assay: qHTS assay for small molecule antagonists of thyroid hormone receptor beta signaling (AID 588547; active = well fitted inhibition curve with a large enough effect in the signal ratio, with a control signal flat, not every such curve was filed as active; the % refers to the signal ratio;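 also: cells stimulated with 0.4 nM T3 agonist during compound exposure; % is scaled to controls: 0 for no effect and ±100 for the full control effect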); conditions: TR-UAS-bla HEK293, beta-lactamase ratio, antagonist mode, 18 h
Summary of the method: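 TR-UAS-bla GripTite HEK293 cells in 2% charcoal/dextran FBS medium were preincubated 4 h at 37 C, given compound (0.59 nM to 92 uM) plus 0.4 nM T3 (final) for 18 h, then CCF4 for 2 h at RT; Hill fit gave IC50.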

[7] = molecular target: Voltage-gated inwardly rectifying potassium channel KCNH2 (Homo sapiens) (UniProt Q12809); assay: qHTS Assay for Small Molecule Inhibitors of the Human hERG Channel Activity (AID 588834; active = well fitted inhibition curve with a large enough effect;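 also: top concentration of the series differs between compounds; % is scaled to controls: 0 for no effect and ±100 for the full control effect; lower thallium flux fluorescence means stronger hERG block; nearly all actives have a fitted effect of over 50% in size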); conditions: U2OS BacMam hERG, FluxOR thallium flux fluorescence; series mostly up to 92.2 µM
Summary of the method: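 hERG-BacMam U2OS, 2000 cells/well; 0.7X FluxOR loading 1 hr RT dark; cpd ~10 min 37 °C; stim buffer; FDSS fluorescence 2 min @ 1 s; AC50 Hill fit.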

[8] = qHTS assay for small molecule agonists of the antioxidant response element (ARE) signaling pathway (AID 651741; active = well fitted activation curve with a large enough effect in the signal ratio; the % refers to the signal ratio; also: potency is read from the fitted curve at half-maximal effect; as to activation: % of control where 0% means no effect); conditions: HepG2 ARE-bla reporter, beta-lactamase FRET ratio, 16 h; series mostly up to 96 µM
Summary of the method: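 ARE-bla HepG2 cells (beta-lactamase reporter under ARE control) were plated at 2,000 cells/well, preincubated 5 h at 37 C/5% CO2, then treated with DMSO-dissolved compounds for 16 h at 37 C; LiveBLAzer B/G FRET substrate added, fluorescence read after 2 h at room temperature.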

[9] = qHTS assay for small molecule activators of the p53 signaling pathway (AID 651743; active = well fitted activation curve with a large enough effect in the signal ratio, not every such curve was filed as active; the % refers to the signal ratio; also: % of control where 0% means no effect); conditions: HCT-116 p53RE-bla, beta-lactamase FRET ratio, 16 h; stronger effect = higher value
Summary of the method: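 p53RE-bla HCT-116 cells with a stably integrated beta-lactamase reporter under p53 response elements were plated, rested 5 hours at 37 C/5% CO2, then exposed to compounds in DMSO for 16 hours at 37 C. LiveBLAzer B/G FRET substrate was read after 2 hours at room temperature.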

[10] = qHTS assay for small molecule activators of the nuclear factor-kappa B (NF-kB) signaling pathway (AID 651749; active = well fitted activation curve with a large enough effect in the signal ratio; the % refers to the signal ratio; also: % of control where 0% means no effect); conditions: NF-kB-bla ME-180 cells, beta-lactamase FRET ratio, 16 h; stronger effect = higher value
Summary of the method: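 ME-180 cells stably carrying a beta-lactamase reporter under an NF-kB response element were exposed to compound or DMSO vehicle for 16 hr at 37C, 5% CO2. Pathway activation was read by FRET, since reporter expression disrupts FRET.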

Chain of Thyroid hormone receptor beta (Homo sapiens) (P10828 whole entry, looked up): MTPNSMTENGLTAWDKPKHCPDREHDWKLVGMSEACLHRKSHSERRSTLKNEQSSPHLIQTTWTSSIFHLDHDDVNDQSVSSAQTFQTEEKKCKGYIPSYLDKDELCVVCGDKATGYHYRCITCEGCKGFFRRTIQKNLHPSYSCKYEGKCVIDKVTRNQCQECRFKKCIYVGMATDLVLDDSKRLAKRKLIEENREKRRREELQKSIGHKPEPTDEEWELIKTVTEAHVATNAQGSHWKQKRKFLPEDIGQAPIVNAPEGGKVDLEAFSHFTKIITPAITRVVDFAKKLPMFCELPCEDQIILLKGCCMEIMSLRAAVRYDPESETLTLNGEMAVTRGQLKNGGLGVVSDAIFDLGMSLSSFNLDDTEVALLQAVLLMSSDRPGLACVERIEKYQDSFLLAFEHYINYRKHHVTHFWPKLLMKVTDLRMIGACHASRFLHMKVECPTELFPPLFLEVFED
Chain of Retinoic acid receptor RXR-alpha (Homo sapiens) (P19793 whole entry, looked up): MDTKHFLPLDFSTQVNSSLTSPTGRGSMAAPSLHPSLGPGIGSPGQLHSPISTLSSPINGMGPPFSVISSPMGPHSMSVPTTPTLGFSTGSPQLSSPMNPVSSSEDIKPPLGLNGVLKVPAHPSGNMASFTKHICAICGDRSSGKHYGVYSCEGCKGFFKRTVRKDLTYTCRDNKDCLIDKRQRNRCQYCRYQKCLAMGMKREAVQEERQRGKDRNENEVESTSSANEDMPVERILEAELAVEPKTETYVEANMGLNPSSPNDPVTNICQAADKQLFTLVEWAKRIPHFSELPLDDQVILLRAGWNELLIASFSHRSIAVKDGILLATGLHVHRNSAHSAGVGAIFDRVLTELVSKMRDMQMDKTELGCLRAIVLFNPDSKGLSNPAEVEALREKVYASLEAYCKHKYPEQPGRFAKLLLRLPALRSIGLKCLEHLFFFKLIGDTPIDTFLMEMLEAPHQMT
Chain of Voltage-gated inwardly rectifying potassium channel KCNH2 (Homo sapiens) (Q12809 whole entry, looked up): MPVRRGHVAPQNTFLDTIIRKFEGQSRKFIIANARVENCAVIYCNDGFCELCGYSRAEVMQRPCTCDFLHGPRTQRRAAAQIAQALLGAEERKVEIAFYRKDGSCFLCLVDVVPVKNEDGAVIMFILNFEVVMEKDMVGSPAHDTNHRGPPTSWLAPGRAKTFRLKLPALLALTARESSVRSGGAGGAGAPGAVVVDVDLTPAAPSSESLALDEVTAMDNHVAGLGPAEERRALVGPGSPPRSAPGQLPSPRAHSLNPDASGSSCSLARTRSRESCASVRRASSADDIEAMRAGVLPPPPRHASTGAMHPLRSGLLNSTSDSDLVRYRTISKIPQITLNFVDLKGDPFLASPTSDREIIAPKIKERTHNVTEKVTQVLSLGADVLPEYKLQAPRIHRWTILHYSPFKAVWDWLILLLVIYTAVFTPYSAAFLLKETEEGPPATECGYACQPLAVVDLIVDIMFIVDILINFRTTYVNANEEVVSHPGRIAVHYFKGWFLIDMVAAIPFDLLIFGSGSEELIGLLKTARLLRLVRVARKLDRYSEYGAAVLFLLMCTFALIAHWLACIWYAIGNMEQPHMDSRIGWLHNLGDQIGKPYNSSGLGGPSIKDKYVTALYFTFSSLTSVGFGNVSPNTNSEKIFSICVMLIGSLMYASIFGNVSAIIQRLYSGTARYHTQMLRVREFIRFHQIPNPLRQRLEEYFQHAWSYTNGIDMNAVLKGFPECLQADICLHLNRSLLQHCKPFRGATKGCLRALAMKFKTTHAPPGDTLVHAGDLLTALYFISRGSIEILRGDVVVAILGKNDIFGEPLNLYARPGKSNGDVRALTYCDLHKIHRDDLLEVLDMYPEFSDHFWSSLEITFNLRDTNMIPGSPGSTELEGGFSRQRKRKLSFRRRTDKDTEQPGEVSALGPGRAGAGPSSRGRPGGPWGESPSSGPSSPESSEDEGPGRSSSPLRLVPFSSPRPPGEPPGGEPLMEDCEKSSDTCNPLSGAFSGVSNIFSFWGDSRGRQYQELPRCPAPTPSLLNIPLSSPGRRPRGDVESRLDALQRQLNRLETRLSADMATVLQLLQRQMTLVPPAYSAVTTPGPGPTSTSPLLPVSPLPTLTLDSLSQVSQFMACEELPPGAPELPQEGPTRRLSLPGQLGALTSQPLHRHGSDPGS

SMILES | max response [1] | outcome [2] | outcome [3] | max response [4] | max response [5] | activity change % (negative = inhibition) [6] | Potency [7] | Potency [8] | activation [9] | activation [10]
Cc1cc(C)cc(N)c1 | -7.06% | inactive | inactive | 1.47% | 9.88% (inactive) | -11.7% (inactive) | inactive | inactive | -1.89% (inactive) | 0.882% (inactive)
CCCCC/C=C/C=C/C=O | -6.95% and 20% | inactive | inactive | -1.35% and -13.3% | 1.5% (inactive) and -3.35% (inactive) | 6.77% (inactive) and -0.205% (inactive) | inactive | 48.6 µM (active) | -11.3% (inactive) | -1.4% (inactive) and -2.02% (inactive)
NC(=S)NNC(N)=S | -14.7% and -3.73% | inactive | inactive | -7.09% | -19.9% (inactive) | -0.459% (inactive) and 12.6% (inactive) | inactive | inactive | 1.05% (inactive) and -1.18% (inactive) | -0.0609% (inactive) and -1.04% (inactive)
O=C(O)c1cccc([N+](=O)[O-])c1 | -11.3% and -11.9% | inactive | inactive | -5.28% and -12.1% | -4.13% (inactive) and 8.19% (inactive) | 3.98% (inactive) and -3.17% (inactive) | inactive | inactive | -1.71% (inactive) and -6.43% (inactive) | -1.01% (inactive) and -3.15% (inactive)
Cc1ccc(C)c(N)c1 | 7.96% | inactive | inactive | -10.5% | 21.7% (inactive) | -4.28% (inactive) | inactive | inactive | -2.64% (inactive) | 0.0574% (inactive)
OC(CCl)CCl | -16.7% | inactive | inactive | -12.4% | -2.39% (inactive) | 2.68% (inactive) | inactive | inactive | -1.36% (inactive) | 1.2% (inactive)
CC(=O)Nc1ccc(C)cc1 | -6.19% | inactive | inactive | -3.72% | 5.73% (inactive) | 8.42% (inactive) | inactive | inactive | -3.2% (inactive) | 1.33% (inactive)
CC(=O)OC(C)=O | -0.73% | inactive | inactive | -8.16% | 5.52% (inactive) | 16.3% (inactive) | inactive | inactive | 1.52% (inactive) | -1.18% (inactive)
O=C(O)CNC(=O)c1ccc([N+](=O)[O-])cc1 | 0.246% | inactive | inactive | -9.96% | 23.2% (inactive) | 4.89% (inactive) | inactive | inactive | -1.97% (inactive) | 0.89% (inactive)
CC(=O)CCc1ccccc1 | -7.54% | inactive | inactive | -0.836% | 0.594% (inactive) | 12% (inactive) | inactive | inactive | -1.61% (inactive) | 0.0566% (inactive)
c1ccsc1 | -5.29% | inactive | inactive | -0.2% | -6.87% (inactive) | -13.7% (inactive) | inactive | inactive | 1.47% (inactive) | 0.633% (inactive)
CCCCC(CC)CO (stereo not given) | -6.11% | inactive | inactive | -1.2% | 16% (inactive) | -6.25% (inactive) | inactive | inactive | -4.64% (inactive) | -1.43% (inactive)
CC/C=C/C#N | -6.67% | inactive | inactive | -0.89% | 10.5% (inactive) | 3.84% (inactive) | inactive | inactive | -0.654% (inactive) | -2.54% (inactive)
C=CCCCC | -12.2% | inactive | inactive | -3.19% | -7.65% (inactive) | 9.97% (inactive) | inactive | inactive | 0.701% (inactive) | 0.582% (inactive)
CC(C)N(C)C | -10.9% | inactive | inactive | -0.298% | 11.2% (inactive) | -6.45% (inactive) | inactive | inactive | -1.2% (inactive) | -1.35% (inactive)
C/C=C(/C)C#N | -23.6% | inactive | inactive | 0.293% | 32% (inactive) | 15% (inactive) | inactive | inactive | -0.853% (inactive) | -0.053% (inactive)
O=[N+]([O-])c1cccc(Cl)c1 | -8.32% | inactive | inactive | -3.93% | 7.77% (inactive) | -12.9% (inactive) | inactive | inactive | -3.73% (inactive) | 0.464% (inactive)
Nc1cccc(S(=O)(=O)O)c1 | 8.69% | inactive | inactive | -5.6% | 16.1% (inactive) | -28.7% (inactive) | inactive | inactive | -1.01% (inactive) | -0.968% (inactive)

SMILES | max response [1] | outcome [2] | outcome [3] | max response [4] | max response [5] | activity change % (negative = inhibition) [6] | Potency [7] | Potency [8] | activation [9] | activation [10]
Cc1cccc2ccccc12 | -13.1% | inactive | inactive | -10.1% | 0.915% (inactive) | 12.2% (inactive) | inactive | inactive | -1.93% (inactive) | -1.12% (inactive)
CC/C=C1/OC(=O)c2ccccc21 | 0.089% | inactive | inactive | -8.24% | 8.95% (inactive) | 10.4% (inactive) | inactive | inactive | -1.64% (inactive) | -0.0092% (inactive)
O=C(O)CNC(=O)c1ccc(CO)o1 | -18.2% | inactive | inactive | 2.84% | -8.36% (inactive) | -8.36% (inactive) | inactive | inactive | -3.47% (inactive) | 0.936% (inactive)
Cc1cscn1 | -3.55% | inactive | inactive | -2.99% | 3.21% (inactive) | 9.8% (inactive) | inactive | inactive | -1.86% (inactive) | -0.548% (inactive)
NC(=O)c1ccccc1[N+](=O)[O-] | -9.31% | inactive | inactive | 3.46% | 0.827% (inactive) | 5.01% (inactive) | inactive | inactive | -0.853% (inactive) | -0.661% (inactive)
O=c1[nH][nH]c(=O)c2cc([N+](=O)[O-])ccc12 | -1.84% | inactive | inactive | -8.03% | 10.6% (inactive) | 15.8% (inactive) | inactive | inactive | -3.95% (inactive) | 0.392% (inactive)
CC1CCC2CC1C2(C)C (stereo not given) | -0.475% | inactive | inactive | 8.6% | 9.66% (inactive) | 12.3% (inactive) | inactive | inactive | -0.467% (inactive) | -0.9% (inactive)
OCCO | 7.28% | inactive | inactive | 0.506% | 11.2% (inactive) | 21% (inactive) | inactive | inactive | -3.22% (inactive) | -0.33% (inactive)
Cc1cccc(C(=O)O)c1 | -7.73% | inactive | inactive | -2.27% | 12.5% (inactive) | 2.36% (inactive) | inactive | inactive | -0.475% (inactive) | 0.0626% (inactive)
ICCc1ccccc1 | 3.08% | inactive | inactive | -3.71% | 22.3% (inactive) | 3.09% (inactive) | inactive | inactive | -3.45% (inactive) | -1.75% (inactive)
CCCOCC(C)OCC(C)O (stereo not given) | -0.324% | inactive | inactive | -4.87% | 13.7% (inactive) | 6.45% (inactive) | inactive | inactive | -5.61% (inactive) | -1.44% (inactive)
C=C(C)C(N)=O | -0.693% | inactive | inactive | -10.5% | 23.8% (inactive) | -24.4% (inactive) | inactive | inactive | -2.66% (inactive) | -0.276% (inactive)
O=C(O)c1ccccc1Cl | 0.58% | inactive | inactive | 6.35% | 2.61% (inactive) | -4.08% (inactive) | inactive | inactive | -4.07% (inactive) | -0.473% (inactive)
CCOc1ccccc1N | 0.0722% | inactive | inactive | -5.65% | 20.5% (inactive) | -11.6% (inactive) | inactive | inactive | -1.62% (inactive) | -1.4% (inactive)
C1COC1 | -1.49% | inactive | inactive | -8.83% | 0.231% (inactive) | 14.8% (inactive) | inactive | inactive | 0.23% (inactive) | -0.645% (inactive)
CC(C)=CCl | 6.48% | inactive | inactive | -7.86% | 7.55% (inactive) | -1.53% (inactive) | inactive | inactive | -2.89% (inactive) | 0.211% (inactive)
CCOCCOCC | -9.35% | inactive | inactive | -9.02% | 1.41% (inactive) | 12.3% (inactive) | inactive | inactive | 0.0371% (inactive) | -0.436% (inactive)
